Results taken from PubChem BioAssay AID2625 (National Center for Advancing Translational Sciences (NCATS), 2010).
Records with an inconclusive call do not appear. The source made the active and inactive calls. Calls follow the shape of the dose curve; as a rule, active = well fitted curve in the direction sought with a large enough effect; inconclusive = small, poorly fitted or top-dose-only effect, or effect the other way, or another doubt; inactive = no such curve, though single readings can be large or run the other way.

The compounds below were run against Pyruvate kinase PKLR (Homo sapiens) (UniProt P30613) (assay: Secondary LDH Assay for Activators of Human Liver Pyruvate Kinase: for Probe SAR). Settings: purified hPK-L, LDH-coupled NADH fluorescence kinetic; series mostly up to 58.2 µM.
Source text: NIH Chemical Genomics Center [NCGC]
Matthew G. Vander Heiden, M.D., Ph.D. [Harvard Medical School, 77 Avenue Louis Pasteur, Boston, MA 02115]
Human pyruvate kinase liver (hPK-L)enzyme was supplied as a highly purified (>95% pure) preparation from Harvard Medical School and a secondary assay was used to evaluate compounds. This assay couples the formation of pyruvate from hPK-R using lactate dehydrogenase (LDH) and NADH. The depletion of NADH is followed in a fluorescent-based kinetic assay that follows the formation of pyruvate to lactate, as catalyzed LDH. Pyruvate kinase substrates, PEP and ADP, were present in the assay at 0.1 mM and 4 mM respectively. In this kinetic assay initial rates were determined by following the fluorescence of NADH depletion.
NCGC Assay Protocol Summary:
Three uL of substrate mix (final concentration, 50 mM Tris-Cl pH 8.0, 200 mM KCl, 15 mM MgCl2, 0.1 mM PEP, 4.0 mM ADP, and 0.2 mM NADH) was dispensed into black-solid 1536 well plates. 23 nL of compounds were delivered by a pin tool and 1 uL of enzyme mix (final concentrations, 10 nM hPK-L and 1 uM of LDH) was added. Plates were immediately placed in ViewLux (Perkin Elmer) and NADH fluorescence was determined at 30 second exposure intervals for between 3 and 6 minutes. Data were normalized to the uninhibited and EC100 activation using known activators such as fructose-bis-phosphate.

Pyruvate kinase PKLR (Homo sapiens), sequence (P30613 whole entry, looked up): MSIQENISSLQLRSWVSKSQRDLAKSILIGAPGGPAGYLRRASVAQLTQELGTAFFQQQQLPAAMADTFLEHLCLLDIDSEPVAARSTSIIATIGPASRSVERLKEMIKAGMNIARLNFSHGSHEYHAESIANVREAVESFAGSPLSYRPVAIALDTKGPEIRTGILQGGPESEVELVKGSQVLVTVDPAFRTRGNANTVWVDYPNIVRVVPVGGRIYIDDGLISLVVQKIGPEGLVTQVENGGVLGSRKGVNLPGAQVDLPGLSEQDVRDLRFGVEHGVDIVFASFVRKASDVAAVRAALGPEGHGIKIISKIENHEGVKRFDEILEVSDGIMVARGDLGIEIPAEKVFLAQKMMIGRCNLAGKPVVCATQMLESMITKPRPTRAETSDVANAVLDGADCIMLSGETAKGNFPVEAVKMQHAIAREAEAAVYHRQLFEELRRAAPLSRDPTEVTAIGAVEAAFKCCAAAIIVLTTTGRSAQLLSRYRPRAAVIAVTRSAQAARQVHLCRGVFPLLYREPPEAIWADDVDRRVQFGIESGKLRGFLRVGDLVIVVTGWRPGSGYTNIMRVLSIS

outcome, inactive:
COc1ccc(N2C(=O)c3ccccc3C2=O)cc1
CNc1cc2c(cc1S(=O)(=O)Nc1ccc(C)c(C)c1)CCC(=O)N2
CN(C)c1cccc(S(=O)(=O)N2CCN(S(=O)(=O)c3ccc4c(c3)OCCO4)CC2)c1
Cc1ccc(NS(=O)(=O)c2ccc3ccccc3c2)cc1C
Cc1ccc2nc(-c3ccc(C)o3)c(NC3CCCC3)n2c1
CNc1cccc(S(=O)(=O)N2CCN(S(=O)(=O)c3ccc4c(c3)OCCO4)CC2)c1
O=C1c2ccccc2C(=O)N1c1cccnc1
O=S1(=O)N=C(Oc2cccc(Cl)c2)c2ccccc21
Cc1cc(NS(=O)(=O)c2ccc3c(c2)CCC(=O)N3)ccc1Cl
O=C1c2ccccc2C(=O)N1c1cncc2ccccc12
Cc1ccc(NS(=O)(=O)c2cc3c(cc2C)NC(=O)CO3)cc1C
O=C1CCc2cc(S(=O)(=O)NCc3ccccc3)ccc2N1
Cc1ccccc1Nc1c(-c2ccc(Cl)s2)nc2ccccn12
O=C1CCc2cc(S(=O)(=O)Nc3ccc(F)cc3)ccc2N1
Cc1ccc(NS(=O)(=O)c2cc3c(cc2/C=C/c2ccccc2)NC(=O)CO3)cc1C
Nc1cc(S(=O)(=O)N2CCN(S(=O)(=O)c3ccc4c(c3)OCCO4)CC2)ccn1
CCNc1cccc(S(=O)(=O)N2CCN(S(=O)(=O)c3ccc4c(c3)OCCO4)CC2)c1
Cc1c(Cl)cccc1NS(=O)(=O)c1cc2c(cc1F)NC(=O)CC2
O=C1c2ccccc2C(=O)N1c1cccc2ncccc12
O=C1c2ccccc2C(=O)N1Cc1ccccn1
Cc1ccc(NS(=O)(=O)c2cccc(Cl)c2)cc1C
O=C1CCc2cc(S(=O)(=O)Nc3ccccc3-c3ccccc3)ccc2N1
Cc1ccc(NS(=O)(=O)c2cc3c(cc2N2CCC2)NC(=O)CC3)cc1C
Cc1ccc(NS(=O)(=O)c2cc3c(cc2Cl)NC(=O)CO3)cc1C
Cc1cc(N2C(=O)c3ccccc3C2=O)n[nH]1
Cc1cc(NS(=O)(=O)c2ccc3c(c2)CCC(=O)N3)ccc1F
Nc1cccc(S(=O)(=O)N2CCCN(S(=O)(=O)c3ccc4c(c3)OCCO4)CC2)c1
O=C1CCc2cc(S(=O)(=O)Nc3cccc(Oc4ccccc4)c3)ccc2N1
O=C1c2ccccc2C(=O)N1c1ccc(Cl)cc1
N#Cc1ccc(NS(=O)(=O)c2ccc3c(c2)CCC(=O)N3)cc1
O=C1CCc2cc(S(=O)(=O)Nc3cccc(C(F)(F)F)c3)ccc2N1
COc1cccc(N2C(=O)c3ccccc3C2=O)c1
O=C1CCc2cc(S(=O)(=O)Nc3ccc4ncccc4c3)ccc2N1
Cc1ccc(N(C)S(=O)(=O)c2ccc3c(c2)CCC(=O)N3)cc1C
Cc1ccc(NS(=O)(=O)c2ccc(F)cc2)cc1C
COc1cccc(Cn2ncc3c4sc(SC)cc4n(C)c3c2=O)c1
O=C1CCc2cc(S(=O)(=O)Nc3cccc4ccccc34)ccc2N1
Cc1cc2c(s1)c1cnn(Cc3ccccc3F)c(=O)c1n2C
Cc1ccc(NS(=O)(=O)c2ccc3c(c2)CCC(=O)N3)cc1Cl
O=C1CCc2cc(S(=O)(=O)Nc3cccc(-c4ccccc4)c3)ccc2N1
